PubChem BioAssay (NCATS)
Where “and” joins values, the source holds several entries; their conditions need not be identical. Identical values can stand only once. Records with an inconclusive call do not appear. A call without a number means that no potency is given here. Where a structure was tested more than once in an assay, its records may differ in their call. Calls of active or inactive are those of the source. Unless noted, the call rests on the fitted dose curve; in most records, active means well fitted curve in the direction sought with a large enough effect; inconclusive means small, poorly fitted or top-dose-only effect, or another doubt; inactive means no such curve, though single readings can be large; an effect the other way counts as inactive or inconclusive.

Experiments:
CASKI = experiment: Primary qHTS to identify gynecologic anti-cancer compounds using libraries of approved drugs and bioactive compounds (AID 1345084); settings: Gynecologic cancer cell panel viability, ATPlite luminescence, 48 h; series mostly up to 57.5 µM; further: nearly all actives have a fitted effect of over 55% in size; further: potency means the concentration at half of the fitted maximal effect
How it was run: (§1)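 48 h compound exposure at 37 C, 5% CO2; five-point qHTS. ATPlite luminescence readout of cell ATP.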

Es-2 = experiment: as above; settings: Gynecologic cancer cell panel viability, ATPlite luminescence, 48 h; series mostly up to 57.5 µM
How it was run: as §1

HeLa = experiment: as above; settings: Gynecologic cancer cell panel viability, ATPlite luminescence, 48 h; series mostly up to 57.5 µM
How it was run: as §1

Hek293T = experiment: as above; settings: Gynecologic cancer cell panel viability, ATPlite luminescence, 48 h, control line for the selectivity index; series mostly up to 57.5 µM
How it was run: as §1

JEG-3 = experiment: as above; settings: Gynecologic cancer cell panel viability, ATPlite luminescence, 48 h; series mostly up to 57.5 µM
How it was run: as §1

OV90 = experiment: as above; settings: Gynecologic cancer cell panel viability, ATPlite luminescence, 48 h; series mostly up to 57.5 µM
How it was run: as §1

PA-1 = experiment: as above; settings: Gynecologic cancer cell panel viability, ATPlite luminescence, 48 h; series mostly up to 57.5 µM
How it was run: as §1

SKOV3 = experiment: as above; settings: Gynecologic cancer cell panel viability, ATPlite luminescence, 48 h; series mostly up to 57.5 µM
How it was run: as §1

Tov-21-G = experiment: as above; settings: Gynecologic cancer cell panel viability, ATPlite luminescence, 48 h; series mostly up to 57.5 µM
How it was run: as §1

Tov112D = experiment: as above; settings: Gynecologic cancer cell panel viability, ATPlite luminescence, 48 h; series mostly up to 57.5 µM
How it was run: as §1

[1] = Drug repurposing screens with cells derived from glioblastoma tumor samples (AID 1345199); settings: GBM patient neurospheres viability, ATP luminescence, 48 h; Potency: tumour line A unless noted; series mostly up to 45.9 µM; further: nearly all actives have a fitted effect of over 40% in size
How it was run: (§2)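 Four patient lines of CD133+ GBM neurospheres were screened at several concentrations; hits were retested in those lines plus three slower-growing GBM lines, using 48-hour treatment and ATP-based viability.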

astro = experiment: as above; settings: viability, ATP luminescence, 48 h; series mostly up to 45.9 µM
How it was run: as §2

[2] = target: Nuclear receptor subfamily 1 group I member 2 (Rattus norvegicus) (UniProt Q9R1A7); experiment: qHTS assay for small molecule activators of the rat pregnane X receptor (rPXR) signaling pathway (AID 651751; call rule not given here); settings: rPXR reporter cells, luciferase (One-Glo), 24 h
[3] = qHTS assay for small molecule activators of the human pregnane X receptor (PXR) signaling pathway (AID 720659; call rule not given here)

Sequence of Nuclear receptor subfamily 1 group I member 2 (Rattus norvegicus) (Q9R1A7 whole entry, looked up): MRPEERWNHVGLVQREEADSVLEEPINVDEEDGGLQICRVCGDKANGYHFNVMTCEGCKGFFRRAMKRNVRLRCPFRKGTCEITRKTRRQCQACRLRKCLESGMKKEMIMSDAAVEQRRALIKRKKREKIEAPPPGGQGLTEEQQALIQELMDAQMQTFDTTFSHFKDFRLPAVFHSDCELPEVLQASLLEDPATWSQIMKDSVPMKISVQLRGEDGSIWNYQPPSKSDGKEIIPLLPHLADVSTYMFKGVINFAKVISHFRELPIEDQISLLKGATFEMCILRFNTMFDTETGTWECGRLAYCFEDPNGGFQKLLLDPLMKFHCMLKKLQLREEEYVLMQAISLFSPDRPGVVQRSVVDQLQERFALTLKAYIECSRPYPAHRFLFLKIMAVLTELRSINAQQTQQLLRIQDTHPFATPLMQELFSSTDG

Row | SMILES | Potency (CASKI) | Potency (Es-2) | Potency (HeLa) | Potency (Hek293T) | Potency (JEG-3) | Potency (OV90) | Potency (PA-1) | Potency (SKOV3) | Potency (Tov-21-G) | Potency (Tov112D) | Potency [1] | Potency (astro) | max response [2] | outcome [3]
1 | CCNC(=O)CC1N=C(c2ccc(Cl)cc2)c2cc(OC)ccc2-n2c(C)nnc21 (stereo unspecified) | inactive | inactive | inactive | inactive | inactive | inactive | inactive | inactive and 15.8 µM (active) | inactive | inactive |  |  |  | 
2 | CS(=O)(=O)c1ccc(C(=O)C2C(=O)CCCC2=O)c([N+](=O)[O-])c1 | inactive | inactive | inactive | inactive | inactive | inactive | inactive | inactive | inactive | inactive | inactive | inactive | 1.13% (inactive) | 
3 | O=C1C(I)=CC(=C(c2cc(I)c(O)c(I)c2)c2ccccc2C(=O)O)C=C1I | inactive | inactive | inactive | inactive | inactive | inactive | inactive | inactive | inactive | inactive | inactive |  |  | 
4 | C1CCC(NC2CCCCC2)CC1 | inactive | inactive | inactive | inactive | inactive | inactive | inactive | inactive | inactive | inactive | inactive | inactive | -4% (inactive) and -4.51% (inactive) and -0.383% (inactive) | inactive
5 | Cc1ccccc1-n1c(Cn2ncc3c(N)ncnc32)nc2cccc(C)c2c1=O | inactive | inactive | inactive | inactive | inactive | inactive | inactive | inactive | inactive | inactive |  |  |  | 
6 | CC(=O)NCCc1c[nH]c2ccccc12 | inactive | inactive | inactive | inactive | inactive | inactive | inactive | inactive | inactive | inactive |  |  |  | 
7 | COC1=C[C@@H]2[C@@H]3Cc4ccc(OC)c(O)c4[C@]2(CCN3C)CC1=O | inactive | inactive | inactive | inactive | inactive | inactive | inactive | inactive | inactive | inactive |  |  |  | 
8 | CC[N+]1(CCOC(=O)C(O)(c2ccccc2)c2ccccc2)CCCCC1 | inactive | inactive | inactive | inactive | inactive | inactive | inactive | inactive | inactive | inactive | inactive |  |  | 
9 | O=C(N[C@H]1CN2CCC1CC2)c1ccc(Cl)cc1 | inactive | inactive | inactive | inactive | inactive | inactive | inactive | inactive | inactive | inactive |  |  |  | 
10 | O=S(=O)(O)C(F)(F)C(F)(F)C(F)(F)C(F)(F)C(F)(F)C(F)(F)C(F)(F)C(F)(F)F | inactive | inactive | inactive | inactive | inactive | inactive | inactive | inactive | inactive | inactive | inactive |  | 2.44% (inactive) and 1.44% (inactive) | inactive
11 | CC(=O)[O][Hg][c]1ccccc1 | 4.47 µM (active) | 6.31 µM (active) | 14.1 µM (active) | 7.08 µM (active) | 5.01 µM (active) | 12.6 µM (active) | 3.16 µM (active) | 3.55 µM (active) | 2.51 µM (active) | 5.01 µM (active) |  |  |  | 
12 | Oc1ccc2c3c1O[C@H]1[C@@H](O)C=C[C@H]4[C@@H](C2)NCC[C@@]341 | inactive | inactive | inactive | inactive | inactive | inactive | inactive | inactive | inactive | inactive | inactive | inactive |  | 
13 | CC1=C(C(=O)O)N2C(=O)[C@@H](N)[C@H]2SC1 | inactive | inactive | inactive | inactive | inactive | inactive | inactive | inactive | inactive | inactive |  |  |  | 
14 | CC(C)NCC(O)c1ccc([N+](=O)[O-])cc1 (stereo unspecified) | inactive | inactive | inactive | inactive | inactive | inactive | inactive | inactive | inactive | inactive | inactive |  |  | 
15 | O=C(O)COc1nc(Cl)c(Cl)cc1Cl | inactive | inactive | inactive | inactive | inactive | inactive | inactive | inactive | inactive | inactive | inactive | inactive | -1.37% (inactive) | 
16 | COC(=O)c1cncn1C(C)c1ccccc1 (stereo unspecified) | inactive | inactive | inactive | inactive | inactive | inactive | inactive | inactive | inactive | inactive | inactive |  |  | 
17 | O=C(Oc1ccc([N+](=O)[O-])cc1)N1CCN(Cc2cccc(Oc3ccccc3)c2)CC1 | inactive | inactive | inactive | inactive | inactive | inactive | inactive | inactive | inactive | inactive |  |  |  | 
18 | CCc1c(C(=O)C(N)=O)c2c(OCC(=O)O)cccc2n1Cc1ccccc1 | inactive | inactive | inactive | inactive | inactive | inactive | inactive | inactive | inactive | inactive |  |  |  | 
19 | O=S(=O)(O)C(F)(F)C(F)(F)C(F)(F)C(F)(F)F | inactive | inactive | inactive | inactive | inactive | inactive | inactive | inactive | inactive | inactive | inactive |  | -0.463% (inactive) and -1.11% (inactive) | 

Row | SMILES | Potency (CASKI) | Potency (Es-2) | Potency (HeLa) | Potency (Hek293T) | Potency (JEG-3) | Potency (OV90) | Potency (PA-1) | Potency (SKOV3) | Potency (Tov-21-G) | Potency (Tov112D) | Potency [1] | Potency (astro) | max response [2] | outcome [3]
20 | COC(C)(C)CCCC(C)C/C=C/C(C)=C/C(=O)OC(C)C (stereo unspecified) | inactive | inactive | inactive | inactive | inactive | inactive | inactive | inactive | inactive | inactive |  |  |  | 
21 | O=C1C=CC[C@@H]2[C@H]3CCCN4CCC[C@@H](CN12)[C@@H]34 | inactive | inactive | inactive | inactive | inactive | inactive | inactive | inactive | inactive | inactive |  |  |  | 
22 | CC(=O)N(C)c1cccc(-c2ccnc3c(C(=O)c4cccs4)cnn23)c1 | inactive | inactive | inactive | inactive | inactive | inactive | inactive | inactive | inactive | inactive |  |  |  | 
23 | S=C(NC1CCCCC1)N1CCC(c2cnc[nH]2)CC1 | inactive | inactive | inactive | inactive | inactive | inactive | inactive | inactive | inactive | inactive |  |  |  | 
24 | CCOC(=O)Nc1ccc(NCc2ccc(F)cc2)cc1N | inactive | inactive | inactive | inactive | inactive | inactive | inactive | inactive | inactive | inactive |  |  |  | 
25 | O=[N+]([O-])/N=C1\NCCN1Cc1ccc(Cl)nc1 | inactive | inactive | inactive | inactive | inactive | inactive | inactive | inactive | inactive | inactive |  |  | 4.35% (inactive) | inactive
26 | O=C(Oc1ccc([N+](=O)[O-])cc1)N1CCC(C(O)(c2ccc3c(c2)OCO3)c2ccc3c(c2)OCO3)CC1 | inactive | inactive | inactive | inactive | inactive | inactive | inactive | inactive | inactive | inactive |  |  |  | 
27 | Cc1ccccc1-n1c(Cn2cnc3c(N)ncnc32)nc2cccc(C)c2c1=O | inactive | inactive | inactive | inactive | inactive | inactive | inactive | inactive | inactive | inactive |  |  |  | 
28 | c1cc2ccc3cccc4ccc(c1)c2c34 | inactive | inactive | inactive | inactive | inactive | inactive | inactive | inactive | inactive |  | inactive | inactive | 6.39% (inactive) and 2.28% (inactive) | inactive
29 | O=C(O)COc1ccccc1 | inactive | inactive | inactive | inactive | inactive | inactive | inactive | inactive | inactive | inactive | inactive |  | -3.8% (inactive) | inactive
30 | CCN(CC)C(=O)c1ccc(C2=CC3(CCNCC3)Oc3cccc(O)c32)cc1 | inactive | inactive | inactive | inactive | inactive | inactive | inactive | inactive | inactive | inactive |  |  |  | 
31 | CC(O)CN1CCN(CC(=O)[O-])CCN(CC(=O)[O-])CCN(CC(=O)[O-])CC1.[Gd+3] (stereo unspecified) | inactive | inactive | inactive | inactive | inactive | inactive | inactive | inactive | inactive | inactive | inactive | inactive |  | 
32 | CN1CCN(c2ccc([N+](=O)[O-])c3no[n+]([O-])c23)CC1 | inactive | inactive | inactive | inactive | inactive | inactive | inactive | inactive | inactive | inactive |  |  |  | 
33 | CN[C@@H](C)[C@H](O)c1ccccc1 | inactive | inactive | inactive | inactive | inactive | inactive | inactive | inactive | inactive | inactive | inactive |  |  | 
34 | C=CC(=O)NCNC(=O)C=C | inactive | inactive | inactive | inactive | inactive | inactive | inactive | inactive | inactive | inactive | inactive |  | 1.16% (inactive) and 0.492% (inactive) | inactive
35 | O=C(NCC1CCOCC1)c1cnc(Nc2ccc(Cl)cc2Cl)nc1C(F)(F)F | inactive | inactive | inactive | inactive | inactive | inactive | inactive | inactive | inactive | inactive |  |  |  | 
36 | Cc1ccc(Cl)c(O)c1 | inactive | inactive | inactive | inactive | inactive | inactive | inactive | inactive | inactive | inactive | inactive |  |  | 
37 | O=C(Nc1ccccc1-c1ccc(Cl)cc1)c1cccnc1Cl | inactive | inactive | inactive | inactive | inactive |  | inactive | inactive | inactive | inactive |  | inactive |  | 
